# Data: PubChem BioAssay AID1159580 (chemical genetic matrix, 2015)
# Among all 5,500 compounds or so, about 2,000 (36%) were called active. About 18% were inconclusive and are not listed. No stated cut-off is given here; in the data, active means normalized growth mostly below about 0.91 (no sharp cut-off); inconclusive means no clear call, values can overlap the other calls; inactive means mostly above about 0.92. The list shows a part of the results.
# Test: chemical genetic growth profiling, strain panel (AID 1159580);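 further: tested at 20 µM; growth read once vehicle control cultures reached saturation at 30 °C; 1 = growth at the plate median or of vehicle wells; lower values mean less growth of the strain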
# Conditions: S. cerevisiae deletion strains, growth OD
# [1] = locus YHR030C, strain SLT2, hits give low values
# [2] = locus YHR079C, strain IRE1, hits give low values
# [3] = locus YJL095W, strain BCK1, hits give low values
# [4] = locus YJR066W, strain TOR1, hits give low values
# [5] = locus YLR113W, strain HOG1, hits give low values
# [6] = locus YNL183C, strain NPR1, hits give low values
# [7] = locus YOR231W, strain MKK1, hits give low values
# [8] = locus YPL256C, strain CLN2, hits give low values
structure (smiles),measurement,setting,value
Cc1cc2nc3c(=O)[nH]c(=O)nc-3n(C[C@@H](O)[C@@H](O)[C@@H](O)COP(=O)(O)O)c2cc1C,normalized growth,[1],1.04 (inactive)
same,normalized growth,[2],1.04 (inactive)
same,normalized growth,[3],1.03 (inactive)
same,normalized growth,[4],0.966 (inactive)
same,normalized growth,[5],1.03 (inactive)
same,normalized growth,[6],0.97 (inactive)
same,normalized growth,[7],1.04 (inactive)
same,normalized growth,[8],1.04 (inactive)
Cc1cc2nc3c(=O)[nH]c(=O)nc-3n(CC(O)C(O)C(O)CO)c2cc1C (configuration not stated),normalized growth,"locus YAL021C, strain ccr4, hits give low values",0.995 (inactive)
same,normalized growth,"locus YAL026C, strain drs2, hits give low values",0.981 (inactive)
same,normalized growth,"locus YAL030W, strain snc1, hits give low values",0.944 (inactive)
same,normalized growth,"locus YBL061C, strain skt5, hits give low values",0.988 (inactive)
same,normalized growth,"locus YBR009C, strain hhf1, hits give low values",0.954 (inactive)
same,normalized growth,"locus YBR023C, strain chs3, hits give low values",1.01 (inactive)
same,normalized growth,"locus YBR171W, strain sec66, hits give low values",0.962 (inactive)
same,normalized growth,"locus YBR231C, strain swc5, hits give low values",1.01 (inactive)
same,normalized growth,"locus YBR279W, strain paf1, hits give low values",1 (inactive)
same,normalized growth,"locus YCL011C, strain gbp2, hits give low values",0.987 (inactive)
same,normalized growth,"locus YCL016C, strain dcc1, hits give low values",1.05 (inactive)
same,normalized growth,"locus YCL069W, strain vba3, hits give low values",0.959 (inactive)
same,normalized growth,"locus YCR088W, strain abp1, hits give low values",0.974 (inactive)
same,normalized growth,"locus YDL005C, strain med2, hits give low values",0.99 (inactive)
same,normalized growth,"locus YDL040C, strain nat1, hits give low values",0.982 (inactive)
same,normalized growth,"locus YDR001C, strain nth1, hits give low values",0.982 (inactive)
same,normalized growth,"locus YDR069C, strain doa4, hits give low values",0.964 (inactive)
same,normalized growth,"locus YDR137W, strain rgp1, hits give low values",1.05 (inactive)
same,normalized growth,"locus YDR159W, strain sac3, hits give low values",0.9 (inactive)
same,normalized growth,"locus YDR195W, strain ref2",1.01 (inactive)
same,normalized growth,"locus YDR297W, strain sur2, hits give low values",0.955 (inactive)
same,normalized growth,"locus YDR334W, strain swr1, hits give low values",0.932 (inactive)
same,normalized growth,"locus YDR335W, strain msn5, hits give low values",1.02 (inactive)
same,normalized growth,"locus YDR392W, strain spt3, hits give low values",0.91 (inactive)
same,normalized growth,"locus YEL003W, strain gim4, hits give low values",0.907 (active)
same,normalized growth,"locus YEL037C, strain rad23, hits give low values",0.974 (inactive)
same,normalized growth,"locus YEL061C, strain CIN8 (second series), hits give low values",0.962 (inactive)
same,normalized growth,"locus YER015W, strain faa2, hits give low values",0.97 (inactive)
same,normalized growth,"locus YER016W, strain bim1, hits give low values",0.994 (inactive)
same,normalized growth,"locus YER111C, strain swi4, hits give low values",1 (inactive)
same,normalized growth,"locus YER155C, strain BEM2 (second series), hits give low values",0.912 (inactive)
same,normalized growth,"locus YFR010W, strain ubp6, hits give low values",0.91 (inactive)
same,normalized growth,"locus YGL167C, strain pmr1, hits give low values",0.958 (inactive)
same,normalized growth,"locus YGL173C, strain kem1, hits give low values",0.974 (inactive)
same,normalized growth,"locus YGL227W, strain vid30, hits give low values",0.98 (inactive)
same,normalized growth,"locus YGL240W, strain doc1, hits give low values",0.927 (inactive)
same,normalized growth,"locus YGL253W, strain hxk2, hits give low values",1.01 (inactive)
same,normalized growth,"locus YHR013C, strain ard1, hits give low values",0.992 (inactive)
same,normalized growth,"locus YHR027C, strain rpn1, hits give low values",0.959 (inactive)
same,normalized growth,[1],0.959 (inactive)
same,normalized growth,[2],0.968 (inactive)
same,normalized growth,"locus YHR142W, strain chs7, hits give low values",1.01 (inactive)
same,normalized growth,"locus YJL092W, strain hpr5, hits give low values",0.98 (inactive)
same,normalized growth,"locus YJL095W, strain BCK1 (second series), hits give low values",0.985 (inactive)
same,normalized growth,[3],0.966 (inactive)
same,normalized growth,"locus YJL115W, strain asf1, hits give low values",0.969 (inactive)
same,normalized growth,"locus YJL129C, strain trk1, hits give low values",0.996 (inactive)
same,normalized growth,"locus YJL154C, strain vps35, hits give low values",0.967 (inactive)
same,normalized growth,"locus YJL164C, strain tpk1, hits give low values",0.924 (inactive)
same,normalized growth,"locus YJL166W, strain qcr8, hits give low values",0.94 (inactive)
same,normalized growth,"locus YJL187C, strain SWE1, hits give low values",0.974 (inactive)
same,normalized growth,[4],0.926 (inactive)
same,normalized growth,"locus YKL160W, strain elf1, hits give low values",1.03 (inactive)
same,normalized growth,"locus YKR026C, strain gcn3, hits give low values",0.982 (inactive)
same,normalized growth,"locus YKR091W, strain srl3, hits give low values",0.985 (inactive)
same,normalized growth,"locus YLL001W, strain dnm1, hits give low values",0.95 (inactive)
same,normalized growth,"locus YLL026W, hits give low values",0.973 (inactive)
same,normalized growth,"locus YLL041C, strain sdh2, hits give low values",1 (inactive)
same,normalized growth,"locus YLR027C, strain aat2, hits give low values",0.98 (inactive)
same,normalized growth,[5],0.957 (inactive)
same,normalized growth,"locus YLR221C, strain rsa3, hits give low values",0.937 (inactive)
same,normalized growth,"locus YLR258W, strain gsy2, hits give low values",1 (inactive)
same,normalized growth,"locus YLR262C, strain YPT6 (second series), hits give low values",0.988 (inactive)
same,normalized growth,"locus YLR320W, strain mms22, hits give low values",0.956 (inactive)
same,normalized growth,"locus YLR342W, strain FKS1, hits give low values",0.964 (inactive)
same,normalized growth,"locus YLR357W, strain rsc2, hits give low values",0.9 (inactive)
same,normalized growth,"locus YLR370C, strain arc18, hits give low values",1.01 (inactive)
same,normalized growth,"locus YLR384C, strain iki3, hits give low values",1.01 (inactive)
same,normalized growth,"locus YML120C, strain ndi1, hits give low values",0.918 (inactive)
same,normalized growth,"locus YMR058W, strain fet3, hits give low values",0.941 (inactive)
same,normalized growth,"locus YMR125W, strain sto1, hits give low values",0.985 (inactive)
same,normalized growth,"locus YMR129W, hits give low values",1 (inactive)
same,normalized growth,"locus YMR205C, strain PFK2, hits give low values",1 (inactive)
same,normalized growth,"locus YMR231W, strain pep5, hits give low values",0.968 (inactive)
same,normalized growth,"locus YNL071W, strain lat1, hits give low values",0.972 (inactive)
same,normalized growth,[6],0.933 (inactive)
same,normalized growth,"locus YNL209W, strain ssb2, hits give low values",1 (inactive)
same,normalized growth,"locus YNL248C, strain rpa49, hits give low values",0.997 (inactive)
same,normalized growth,"locus YNL322C, strain KRE1 (second series), hits give low values",0.996 (inactive)
same,normalized growth,"locus YNR049C, strain mso1, hits give low values",0.994 (inactive)
same,normalized growth,"locus YOR001W, strain rrp6, hits give low values",0.908 (inactive)
same,normalized growth,"locus YOR070C, strain gyp1, hits give low values",0.984 (inactive)
same,normalized growth,"locus YOR080W, strain dia2, hits give low values",0.989 (inactive)
same,normalized growth,"locus YOR083W, strain WHI5, hits give low values",0.951 (inactive)
same,normalized growth,"locus YOR106W, strain vam3, hits give low values",0.96 (inactive)
same,normalized growth,[7],0.966 (inactive)
same,normalized growth,"locus YOR265W, strain rbl2, hits give low values",0.973 (inactive)
same,normalized growth,"locus YOR270C, strain vph1, hits give low values",0.965 (inactive)
same,normalized growth,"locus YOR290C, strain snf2, hits give low values",1.01 (inactive)
same,normalized growth,"locus YPL051W, strain arl3, hits give low values",1.01 (inactive)
same,normalized growth,"locus YPL078C, strain atp4, hits give low values",1.02 (inactive)
same,normalized growth,"locus YPL106C, strain sse1, hits give low values",0.951 (inactive)
same,normalized growth,"locus YPL240C, strain hsp82, hits give low values",0.996 (inactive)
same,normalized growth,[8],0.98 (inactive)
